Test results as given in PubChem BioAssay AID1259421 (Broad Institute, 2018).
Where “and” joins values, the source holds several entries; their conditions need not be identical. Identical values can stand only once. The campaign covered roughly 6,400 compounds. About 610 (9.5%) were called active. Cut-off read from the data, not from the text of the source: active = activity change below about -70%; inconclusive = no clear call, values can overlap the other calls; inactive = above that. Many of the other results were omitted from the sample, so actives are more common in it than they were. A structure can be active in one record and inactive in another.

Assay: Toxoplasma gondii ME49Luc growth in HeLa cells, luciferase, no IFN-y, primary screen (AID 1259421)
Conditions: T. gondii ME49Luc in HeLa, 72 h, stronger effect = lower value, concentration not given here

Structure (SMILES) | activity change, negative = inhibition
C[C@H](NC(=O)[C@@H](N)Cc1ccc(O)cc1)C(=O)NCC(=O)N(C)[C@@H](Cc1ccccc1)C(=O)N[C@H](CO)CCS(C)=O (stereo not given in full) | 12.9% (inactive)
COc1ccc2c(c1OC)C(=O)O[C@@H]2[C@H]1c2cc3c(cc2CCN1C)OCO3 | 2.97% (inactive)
COC(=O)C=CC(=O)NC1CCC2(O)C3Cc4ccc(O)c5c4C2(CCN3CC2CC2)C1O5 (stereo not given) | 12.8% (inactive)
COc1ccc2c(c1OC)CN1CCc3cc4c(cc3C1C2)OCO4 (stereo not given) | 15.2% (inactive)
O=C(O)C(Cl)Cl | 30.7% (inactive)
CCN1C[C@]2(OC(=O)c3ccccc3NC(C)=O)CC[C@@H](OC)[C@]34C1[C@@H](C[C@H]23)[C@@]1(O)C[C@H](OC)[C@H]2C[C@H]4[C@]1(O)[C@H]2OC | 10.9% (inactive)
C=C[C@H]1CN2CC[C@H]1C[C@@H]2[C@@H](OC(=O)OCC)c1ccnc2ccc(OC)cc12 | 7.12% (inactive) and 13% (inactive)
OC1(c2ccc(Cl)cc2)c2ccccc2C2=NCCN21 (stereo not given) | 22.1% (inactive)
CC(=O)OC[C@]12CCC(C)=C[C@H]1O[C@@H]1[C@H](O)[C@@H](OC(C)=O)[C@@]2(C)[C@@]12CO2 | -82.7% (active)
CO[C@H]1[C@H](O)[C@@H](O[C@H]2CC[C@]3(C=O)C4CC[C@]5(C)[C@@H](C6=CC(=O)OC6)CC[C@]5(O)C4CC[C@@H]3C2)O[C@@H](C)[C@@H]1O (stereo not given in full) | -88% (active)
CN(C(=O)Cc1ccccc1)C(CN1CCCC1)c1ccccc1 (stereo not given) | 6.5% (inactive)
c1cc(Cc2cnc[nH]2)ccn1 | 4.56% (inactive)
CC1CC(C)C(=O)C(C(O)CC2CC(=O)NC(=O)C2)C1 (stereo not given) | -83.8% (active)
CCCN1CCO[C@H]2c3cc(O)ccc3OC[C@@H]21 | -9.29% (inactive)
CCc1cccc(CC)c1NC1=NCCN1 | 5.66% (inactive)
C[C@]1(O)CC[C@H]2[C@@H]3CCC4=CC(=O)CC[C@]4(C)[C@@]3(F)[C@@H](O)C[C@@]21C | 2.26% (inactive)
CC(=O)Oc1ccc(Cl)c2cccnc12 | -3.09% (inactive)
C/C(=C/C=C/[C@@H](C)C(=O)O)[C@H]1CN[C@H](C(=O)O)[C@H]1CC(=O)O | 4.56% (inactive)
CC(=O)O[C@H]1C[C@H](O[C@H]2[C@@H](O)C[C@H](O[C@H]3[C@@H](O)C[C@H](O[C@H]4CC[C@@]5(C)C(CCC6C5C[C@@H](O)[C@]5(C)[C@@H](C7=CC(=O)OC7)CC[C@]65O)C4)O[C@@H]3C)O[C@@H]2C)O[C@H](C)[C@H]1O[C@@H]1O[C@H](CO)[C@@H](O)[C@H](O)[C@H]1O (stereo not given in full) | -75.3% (active) and -89.3% (active)
NC[C@H](CC(=O)O)c1ccc(Cl)cc1 | 3.97% (inactive)
CCN1C[C@]2(COC)CCC(OC)[C@@]34C5C[C@]6(O)[C@H](OC(=O)c7ccc(OC)cc7)C5[C@@](OC(C)=O)(C[C@H]6OC)[C@@H]([C@H](OC)C23)[C@@H]14 (stereo not given in full) | -1.07% (inactive)
CCC1/C=C/C=C/C[C@H](C)[C@@H](O)[C@](C)(O)C(=O)[C@@H](C)[C@H](O)[C@@H](C)C(=O)[C@H](C)[C@@H](O)[C@H](C)/C=C/C(=O)OC2[C@@H](C)C(CC1)OC1(CC[C@@H](C)C(C[C@H](C)O)O1)[C@@H]2C (stereo not given in full) | -89.1% (active)
CN1CCC2(c3cccc(O)c3)Cc3nc4ccccc4cc3CC2C1 (stereo not given) | -1.33% (inactive)
C[Se]C[C@H](N)C(=O)O | 10.4% (inactive)
C[C@]12CC[C@H](OC3OC(O)C(O)C(O)C3O)C=C1CCC1C2CC[C@]2(C)[C@@H](c3ccc(=O)oc3)CC[C@]12O (stereo not given in full) | -83.9% (active)
CC(CO)NC(=O)C1C=C2c3cccc4[nH]cc(c34)C[C@H]2N(C)C1 (stereo not given in full) | 15.2% (inactive) and -0.618% (inactive)
O=C(Nc1ccncc1)C(=O)c1cn(Cc2ccc(Cl)cc2)c2ccccc12 | -75.2% (active)

Structure (SMILES) | activity change, negative = inhibition
O=C(O)C(=O)CBr | -21.8% (inactive)
OC1CC2CCCC(C1)N2Cc1ccccc1 (stereo not given) | 4.85% (inactive)
CC(C)[C@@H](CN1CC[C@@](C)(c2cccc(O)c2)[C@@H](C)C1)NC(=O)[C@H]1Cc2ccc(O)cc2CN1 | 7.74% (inactive)
C[C@@H]1CN(C2CCC(C#N)(c3ccc(F)cc3)CC2)CC[C@]1(C(=O)O)c1ccccc1 (stereo not given in full) | -7.9% (inactive)
CN(C)[C@@H]1C(=O)C(C(N)=O)C(=O)[C@@]2(O)C(=O)C3C(=O)c4c(O)cccc4[C@](C)(O)[C@H]3C[C@@H]12 (stereo not given in full) | 4.49% (inactive)
Cc1cccc(Cc2cnc[nH]2)c1C | 32.1% (inactive)
CC1(C)CC(O)CC(C)(C)N1O | 8.37% (inactive) and 5.38% (inactive) and 2.68% (inactive)
C=C(C)[C@@H]1[C@H]2OC(=O)[C@H]1[C@]1(O)C[C@H]3O[C@]34C(=O)O[C@H]2[C@]14C | 2.63% (inactive)
CCCCCCN1CCN(c2cccc(Cl)c2)CC1 | 9.58% (inactive)
C[N+]1(C)CCc2cc3c(cc2[C@H]1C1OC(=O)c2c1ccc1c2OCO1)OCO3 (stereo not given in full) | 9.96% (inactive)
COC1(C[S@@](=O)c2ccccc2)CCN(CCc2c[nH]c3ccc(F)cc23)CC1 | 22.1% (inactive)
CC(C)c1ccc2c(c1O)CC[C@H]1C3=C(CC[C@]21C)C(=O)OC3 | 0.532% (inactive)
CC(=O)OCC(=O)[C@H]1CC[C@H]2[C@@H]3CC[C@H]4C[C@H](O)CC[C@]4(C)[C@H]3C(=O)C[C@]12C | -8.47% (inactive)
C[C@@H]1CN(Cc2ccc(F)cc2)CCN1C(=O)COc1ccc(Cl)cc1NC(N)=O | -3.05% (inactive)
C[C@]12CCC(=O)C(=O)C1CC[C@@H]1[C@@H]2CC[C@]2(C)C(=O)CC[C@@H]12 (stereo not given in full) | 1.31% (inactive)
CC(=O)[C@H]1CC[C@H]2[C@@H]3CC[C@H]4C[C@H](O)CC[C@]4(C)[C@H]3CC[C@]12C | 2.36% (inactive)
CN(C(=O)Cc1ccc(Cl)c(Cl)c1)[C@H](CN1CCCC1)c1ccccc1 | 8.8% (inactive) and 17.5% (inactive)
CNCC/C=C/c1cccnc1 | 9.5% (inactive)
Cc1ccc2c(c1)Cc1c(C(=O)NC3CCCCC3)nn(-c3ccc(Cl)cc3Cl)c1-2 | -23.4% (inactive) and -2.64% (inactive)
CC(C)CCCC1(C)C=Cc2c(O)c3c(c(CCC(C)C)c2O1)OC12C(CC4CC1C(C)(C)OC2(CCC(C)C(=O)O)C4O)C3=O (stereo not given) | -3.34% (inactive)
C[C@]12CC[C@@H]3c4ccc(OC(=O)N(CCCl)CCCl)cc4CC[C@H]3[C@@H]1CC[C@@H]2OP(=O)(O)O | 10.9% (inactive)
CN=C(NS(=O)(=O)c1ccc(Cl)cc1)N1C[C@H](c2ccccc2)C(c2ccc(Cl)cc2)=N1 | 38.2% (inactive)
N#CC(C#N)=NNc1ccc(OC(F)(F)F)cc1 | 20% (inactive)
C[C@@H]1O[C@@H](O[C@H]2C[C@@H](O)[C@]3(CO)C4C(CC[C@]3(O)C2)[C@@]2(O)CC[C@H](C3=CC(=O)OC3)[C@@]2(C)C[C@H]4O)[C@H](O)[C@H](O)[C@H]1O (stereo not given in full) | -88.6% (active)
Cc1[nH]c2ccc(Cl)cc2c1C1=CCNCC1 | 8.93% (inactive) and 11.2% (inactive)
CC1(C)C2CC(=O)[C@]3(C)C(CC[C@@]4(C)[C@H](c5ccoc5)OC(=O)[C@H]5O[C@]543)[C@@]2(C)C(=O)C[C@H]1O (stereo not given in full) | -1.25% (inactive)
c1ccc(CC(c2ccccc2)N2CCCCC2)cc1 (stereo not given) | 9.17% (inactive) and 15.7% (inactive)

Structure (SMILES) | activity change, negative = inhibition
Oc1ccc2c3c1OC1c4c(c5ccccc5n4Cc4ccccc4)CC4(O)C(C2)N(CC2CC2)CCC314 (stereo not given) | -1.02% (inactive)
Fc1cc(F)c2c(c1)[C@H]1C=CC[C@H]1C(c1cccnc1)N2 (stereo not given in full) | -75.5% (active)
C[C@]12CC[C@H]3[C@@H](CCC4=CC(=O)CC[C@@H]43)[C@@H]1CC[C@@H]2O | -79.7% (active)
CC(=O)OC1CC[C@@]2(C)C(CCC3C2CC[C@]2(C)C(C4=CC(=O)OC4)C(OC(C)=O)CC32O)C1 (stereo not given in full) | -91.6% (active)
O=C(CCCN1CCC2(CC1)C(=O)NCN2c1ccccc1)c1ccc(F)cc1 | 2.21% (inactive) and -33.3% (inactive)
CC(=O)O[C@H]1C(=O)[C@@]2(C)C([C@H](OC(=O)c3ccccc3)[C@]3(O)C[C@H](O)C(C)=C1C3(C)C)[C@]1(OC(C)=O)CO[C@@H]1C[C@@H]2O (stereo not given in full) | -56.1% (inactive)
O=C(NC(=O)c1c(F)cccc1F)Nc1cc(Cl)c(OC(F)(F)C(F)C(F)(F)F)cc1Cl (stereo not given) | -81.8% (active) and -81.1% (active)
O=C1NC(=O)c2c1c1c3ccccc3n3c1c1c2c2ccccc2n1C1CCC3O1 | -71.9% (active)
CN1C(=O)CC(=O)N(c2ccccc2)c2cc(Cl)ccc21 | 7.34% (inactive)
CCCC[N+]1(C)[C@@H]2CC(OC(=O)[C@@H](CO)c3ccccc3)C[C@H]1[C@@H]1O[C@@H]12 (stereo not given in full) | 2.27% (inactive)
CC1(C)C2C[C@@H](O)[C@]3(C)C(CC[C@@]4(C)[C@H](c5ccoc5)OC(=O)[C@H]5O[C@]543)[C@@]2(C)[C@@H](O)C[C@H]1O (stereo not given in full) | 4.33% (inactive)
CN1[C@@H]2CC[C@H]1CC(OC(=O)N1Cc3ccccc3NC1=O)C2 (stereo not given in full) | 15% (inactive) and 8.45% (inactive)
Cc1ccc2c(c1)Cc1c(C(=O)NN3CCCCC3)nn(-c3ccc(Cl)cc3Cl)c1-2 | -71% (active) and -58.8% (inactive)
COc1ccc2c(c1)[C@]13CCCC[C@H]1[C@H](C2)N(C)CC3 | 16.4% (inactive)
Oc1ccc2c3c1OC1[C@@H](O)CC[C@@]4(O)[C@@H](C2)N(CC2CCC2)CC[C@]314 (stereo not given in full) | 3.08% (inactive)
CCC(C)C(=O)O[C@H]1[C@H](O)C2C(CN3CC(C)CCC3[C@@]2(C)O)C2C[C@]34O[C@]5(O)C(OC(=O)C(C)(O)CC)CC[C@@]3(C)C5C(OC(C)=O)[C@@H](OC(C)=O)C4[C@@]21O (stereo not given in full) | 1.67% (inactive)
C[C@H](N)Cn1ccc2cc(F)c(Cl)cc21 | 7.22% (inactive)
CC(=O)C1CCC2C3CCC4C[C@H](O)CCC4(C)C3C[C@H](O)C12C (stereo not given in full) | 3.84% (inactive)
CNC(=O)Oc1ccccc1OC(C)C | 12.8% (inactive)
c1ccc2c(c1)[nH]c1cnccc12 | -0.879% (inactive)
CCCCC1(C2CCCC2)Cc2cc(OCCCC(=O)O)c(Cl)c(Cl)c2C1=O (stereo not given) | -6.67% (inactive)
Cc1c(C(=O)c2cccc3ccccc23)c2cccc3c2n1[C@@H](CN1CCOCC1)CO3 | 46.7% (inactive)
CCNC(=O)[C@H]1O[C@@H](n2cnc3c(N)ncnc32)[C@H](O)[C@@H]1O | -4.22% (inactive)
CN(C)c1ccc(/C=C2\CCCN=C2c2cccnc2)cc1 | -1.7% (inactive) and -12.2% (inactive)
NCCc1cccc(O)c1 | -9.36% (inactive)
CCN1CCN(C(=O)Cc2ccc(Nc3ncc(F)c(Nc4ccc(C(=O)Nc5ccccc5Cl)cc4)n3)cc2)CC1 | -83.3% (active)
